Laboratory results taken from PubChem BioAssay AID602478 (National Center for Advancing Translational Sciences (NCATS), 2012).
Records with an inconclusive call do not appear. Unmarked numbers belong to inactive results. Active and inactive are the calls of the source. Calls follow the shape of the dose curve; as a rule, active = well fitted activation curve with a large enough effect; inconclusive = small, poorly fitted or top-dose-only effect; inactive = flat fitted curve, though single readings scatter.

What follows are compounds tested against Luciferin 4-monooxygenase (Photinus pyralis) (UniProt P08659) (assay: FLuc inhibitory activity for the follow-up compounds in a cell-based translational read-through assay (72 hour incubation)). Settings: GripTite 293 FLucUGA read-through, luminescence; series mostly up to 38.3 µM; activation (luciferase signal increase): at the top concentration.
Sequence of Luciferin 4-monooxygenase (Photinus pyralis) (P08659 whole entry, looked up): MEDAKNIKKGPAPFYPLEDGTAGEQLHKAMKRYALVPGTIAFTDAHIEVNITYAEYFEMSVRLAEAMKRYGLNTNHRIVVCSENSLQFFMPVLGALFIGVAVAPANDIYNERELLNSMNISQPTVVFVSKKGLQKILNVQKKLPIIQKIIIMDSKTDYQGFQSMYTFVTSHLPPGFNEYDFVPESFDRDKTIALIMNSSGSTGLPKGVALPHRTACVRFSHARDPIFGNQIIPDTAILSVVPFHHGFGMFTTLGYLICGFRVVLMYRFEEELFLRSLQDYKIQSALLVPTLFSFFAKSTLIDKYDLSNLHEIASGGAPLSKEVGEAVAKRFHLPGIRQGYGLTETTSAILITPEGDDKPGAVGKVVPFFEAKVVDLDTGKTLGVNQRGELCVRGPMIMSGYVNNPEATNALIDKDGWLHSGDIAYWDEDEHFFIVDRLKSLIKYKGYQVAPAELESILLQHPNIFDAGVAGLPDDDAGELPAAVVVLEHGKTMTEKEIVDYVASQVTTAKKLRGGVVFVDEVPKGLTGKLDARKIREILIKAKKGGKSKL
Excerpt: NCGC Assay Overview: Firefly (Photinus pyralis) luciferase is one of the most commonly used transcriptional reporters. It is considered one of the more dynamically responsive reporters - that is, responsive to changes in reporter transcription - as it requires no post-translational modifications and is enzymatically active directly after protein synthesis (Wood, 1998). With no endogenous expression in mammalian cells and without the requirement of external excitation, it offers very little background signal, thus generally providing excellent signal to background for most assays. Previous profiling work to determine the prevalence of compounds that affect FLuc enzymatic activity (PubChem AID 411) identified that ~3% of the MLSMR library (then at ~72K) inhibited FLuc (Auld et al., 2008). […] Of the compounds identified in this profile that inhibited FLuc, 151 compounds were selected for further analysis, in an effort to better understand their mode of inhibiting FLuc. The assay described here was to determine the activity of the compounds in a cell-based firefly luciferase reporter gene assay originally designed to identify compounds that enchanced translational read-through of a FLuc cDNA that contained a premature stop codon (Auld et al., 2009; Auld et al., 2010). Compounds that enhance translational read-through or compounds that stabilize FLuc intracellularly are identified as active compounds in the assay.
NCGC Assay Protocol Summary: Reagents: Transient transfection of FlucUGA construct: TransFast Transfection Reagent (Promega #E2431); FLucUGA construct (refer to Auld et al., 2009) #GripTite 293 MSR Cell Line (Invitrogen #R795-07) #Complete growth media: DMEM (Invitrogen #11965), 10% HIFBS, 0.1mM MEM NEAA, 5mL/L pen-strep (of 5000U/mL stock), 600ug/mL Geneticin #Assay media: DMEM without phenol red (Invitrogen #21063), 5% charcoal-stripped HIFBS (Hyclone #SH30071.03), 0.1mM MEM NEAA In-house detection reagent: 300mM Tris-HCl, 300mM Trizma base, 300mM MgCl, 1% Triton-X100, 5mM DTT, 500uM Coenzyme A trilithium salt (Sigma #C3019),450uM ATP (Sigma #A7699), 1mM D-luciferin sodium salt monohydrate (Biosynth #L8240) Control compounds used were two known firefly luciferase inhibitors (3-(5-(3-chlorophenyl)-1,2,4-oxadiazol-3-yl)benzoic acid and 5-(2-fluorophenyl)-3-phenyl-1,2,4-oxadiazole), and DMSO. Assay Summary: Transient transfection of FlucUGA construct: Day 1: GripTite cells were plated in T175 flasks at a density of 1.75 x 10^7 cells/T175 flask in complete growth media without Geneticin and allowed to grow ON in a 37 degrees Celsius incubator. Day 2: Cells in T175 flask were transfected - with 10ug of DNA and 30uL Transfast in 12mL complete growth media without serum and without Geneticin for 4 hours at 37 degrees Celsius. After incubation, cells were trypsinized, spun down, and resuspended to a concentration of 3.3 x 10^5 cells/mL in assay media. 6uL of cells in assay buffer were dispensed at 2000cells/well (3.3 x 10^5 cells/mL) into Greiner solid-white TC-treated 1536-well plates using a Multidrop Combi (Thermo Fisher Scientific). Plates were incubated for one hour at 37 degree Celsius, 95% humidity, 5% CO2. These assay plates were then treated with 23nL of compound or DMSO using a Kalypsys pin tool, which allows for delivery of a 12-point titration of each compound to the assay plate, with a final compound concentration ranging from approximately ~38uM to 0.2nM. Assay plates were then incubated for 72 hours. After incubation, plates were washed three times with DPBS (7uL/well). After the third wash, 6uL of DPBS was added to each well. 3uL of 3X luciferase detection reagent was then added to each well using a flying reagent dispenser (FRD). After a 15 minute incubation to allow for cell lysis, luciferase activity was measured using a ViewLux CCD imager (PerkinElmer), with an average exposure time of 2-12 seconds.

SMILES	Potency	activation (luciferase signal increase) [%]
Cc1ccc(C(=O)O/N=C(\N)c2ccccn2)cc1	2.25 µM (active)	–
CC(=O)Oc1ccc(C(=O)Nc2ccccc2C(=O)Nc2ccc(C(=O)O)cc2)cc1	–	-0.991
CC(C)Oc1ccc(C(=O)Nc2ccc(-c3nc4ccccc4s3)cc2)cc1	–	8.81
Cc1ccc2sc(-c3ccc(NC(=O)c4cc(-n5cnnc5)ccc4Cl)cc3)nc2c1	14.2 µM (active)	–
COc1ccc2nc(NC(=O)c3cnccn3)sc2c1	3.56 µM (active)	–
O=C(O)c1cccc(NC(=O)c2cccc(NC(=O)C3CCCO3)c2)c1 (stereo unspecified)	–	7.52
Cc1ccc2nc(-c3ccc(N)cc3)sc2c1	1.42 µM (active)	–
Cc1ccc(C(=O)Nc2cccc(C(=O)O)c2)cc1S(=O)(=O)N1CCOCC1	11.3 µM (active)	–
Nc1ccc2nc(-c3ccccc3)sc2c1	1.13 µM (active)	–
CC(C)C(=O)Nc1cccc(C(=O)Nc2ccccc2C(=O)O)c1	–	6.56
COc1cc(OC)cc(C(=O)Nc2ccccc2-c2nc3ccccc3s2)c1	–	4.56
O=C(O)c1cccc(NC(=O)c2cccc(S(=O)(=O)Nc3cccc(F)c3)c2)c1	–	0.415
COc1ccc(NS(=O)(=O)c2cccc(C(=O)Nc3ccccc3C(=O)O)c2)cc1	–	1.98
COc1ccc2nc(NC(=O)c3ccc([N+](=O)[O-])o3)sc2c1	20 µM (active)	–
Cc1ccc(C(=O)Nc2ccc(C(=O)O)cc2)cc1S(=O)(=O)Nc1ccccc1	–	1.36
O=C(Nc1ccccc1C(=O)O)c1cccc(NC(=O)c2ccccc2Cl)c1	–	5.43
